Reference: ChEMBL document CHEMBL4513216, “Probing the Open Global Health Chemical Diversity Library for Multistage-Active Starting Points for Next-Generation Antimalarials” (ACS Infect Dis, 2020)
About 8,600 (12%) of roughly 69,000 compounds showed an effect of 50% or more. What follows is part of a selection rich in strong results, with near analogues and random picks from the rest.

test system: Plasmodium berghei; experiment: Screen against P. berghei liver stage (PbLuc), transformed with Luciferase, at 10uM; assay type: functional, HepG2; settings: tested at 10 uM

SMILES	INHIBITION [%]
COc1cccc(CN2CCCCC2CN2CCOCC2)c1F (stereo unspecified)	60.4
O=C(NCCc1ccc(F)cc1)NCC(O)c1cccc(F)c1 (stereo unspecified)	18.2
Cc1nc(N(C)C)nc(C)c1NS(=O)(=O)c1ccc(F)cc1F	-7.81
CN(CCc1cccs1)C(=O)Nc1cnn(CC2CCCO2)c1 (stereo unspecified)	6.33
CC(C)(NC(=O)c1ccc(-c2ccccc2F)s1)C(N)=O	-29
Cn1cc(C2COC3(CCN(C(=O)c4ccc(F)cc4)CC3)C2)cn1 (stereo unspecified)	18.2
Cc1ccc(CN2CC[C@H]3OCC[C@@H](C(=O)NC4CC4)[C@@H]3C2)o1	23.9
CS(=O)(=O)Nc1ccn(Cc2ccc(F)cc2Cl)n1	31.7
Cc1cccc(CN2C(=O)CC[C@@H]3[C@H]2CCN3CC2CCOCC2)n1	38.1
O=C(CCc1cccc(Cl)c1Cl)N1CCOCC1c1ncon1 (stereo unspecified)	33.8
CO[C@H]1CCN(S(=O)(=O)c2cn(C)cn2)[C@H]1Cc1cnn(C)c1	10.8
Cc1cc(NC(C)c2n[nH]c(C)n2)n2nc(C)c(C)c2n1 (stereo unspecified)	18.4
O=C1CCC[C@]2(CN(S(=O)(=O)N3CCOCC3)C[C@H]2c2cccnc2)N1	41.5
CCN(CC)CCNC(=O)c1ccc(Cl)c(NS(C)(=O)=O)c1	18.6
Cc1cc2n(n1)CC(CNCCc1cnn(C)c1)CN2 (stereo unspecified)	54.3
CN(C)c1nccc(C2CN(S(C)(=O)=O)C2)n1	20.2
O=C(NCc1cnc2n1CCN(CC1CCOCC1)C2)c1ccno1	50.3
Cc1ccc(CN2CCc3nnc(CN4CCCC4=O)n3CC2)s1	37.1
Cc1nc(CCCNC(=O)c2cc(F)ccc2O)n[nH]1	46.6
Cc1nc(N2C[C@H]3CNC[C@H]3C2)c2sccc2n1	55.6
CC(C)(C)c1nnc2n1C(C(=O)N1CCOCC1)CC2 (stereo unspecified)	-3.93
CC(=O)N1CCCCC1c1nc(C)cc(-c2ccccc2C(=O)O)n1 (stereo unspecified)	15.9

SMILES	INHIBITION [%]
Cc1cnc(N)c(C(=O)C2CCN(C(=O)C3CCC3)CC2)c1	13.5
CCc1nc(C)ncc1C(=O)N1CC(=O)N(C)c2ccccc21	28.7
N#Cc1cccc(OCCN2CCCC2C(=O)NCC(F)(F)F)c1 (stereo unspecified)	2.93
CN(CCc1ccccn1)C(=O)Nc1cccnc1-n1cccn1	-19.2
Cc1c(NC(C)C(C)C)cccc1C(=O)NCc1cnn(C)c1 (stereo unspecified)	29.3
O=C(COc1ccccc1)NCC1CCN(Cc2ccsc2)CC1	27
Cc1ccoc1C(=O)N1Cc2c(Cn3ccnc3)nn(C)c2C1	39.2
Cn1nc(C(=O)N2CCSCC2)cc1NC(=O)c1ccccc1	7.39
O=c1ccc2c(n1CCN1CCCC1)CCN(Cc1ccoc1)CC2	8.47
CN(C)Cc1cccc(-c2cccnc2C(=O)NCC2CC2)c1	18.4
COc1ccc(C(=O)O)cc1-c1cccc2c1CCNC2	21.2
Cc1nc(CNCc2c(C(C)C)nn(C)c2N2CCOCC2)cs1	49.6
COc1ccc(Cn2cc(C(=O)N(C)CCN(C)C)nn2)cc1	28.5
CC(=O)N1CCC(Cc2nccnc2-c2ccnn2C)CC1	4.41
O=C1NCCN(CC2CC2)C12CCN(Cc1ccccc1)CC2	47.4
Cc1ccc(-c2ccnc(N(C)CC3CCCO3)n2)c(C)n1 (stereo unspecified)	47.4
Cc1ccc(NC2CCN(C(=O)COc3cccc(F)c3)CC2)nn1	4.52
Cc1nc(C)n(CCCNC(=O)C(C)n2ccnc2C(C)C)n1 (stereo unspecified)	-129
CNCC(=O)N1CCC(c2ccnc(Nc3ccc(C)cn3)n2)C1 (stereo unspecified)	56.3
CC1CCN(C(=O)CN2CC(c3nc(C4CC4)no3)C2)CC1	58.1
CN(Cc1ccc2c(c1)OCO2)Cc1nc(Cc2ccccc2)no1	9.56
CC(=O)CSc1sc2c(O)cc(=O)[nH]c2c1C(N)=O	26

SMILES	INHIBITION [%]
COCCN1CCC2(COCCN(Cc3ccc4c(c3)OCO4)C2)C1 (stereo unspecified)	46.7
Cc1cnc(C)c(-c2cc(O)c3c(c2)CN(c2ncccn2)CCO3)n1	53
c1cnc(-c2noc(C3CN(Cc4ccc5c(c4)CCO5)C3)n2)cn1	58.5
N#Cc1cccnc1NCc1cccnc1N1CCCCC1	51.7
Cc1nc(CN2CCCC(CCc3c(F)cccc3F)C2)c[nH]1 (stereo unspecified)	25.1
Cc1nc(CCN)cc(N2CCCN(C(=O)c3ccco3)CC2)n1	50.3
O=C1CCNc2cc3c(cc2CN1Cc1ccco1)OCO3	4.82
CN(C(=O)c1cccn1C)C1CCC(NC(=O)OC(C)(C)C)CC1 (stereo unspecified)	22.3
CCS(=O)(=O)N1C[C@H]2CN(Cc3cccc(C)c3)C(=O)[C@H]2C1	-1.36
CCN1CCC(CC(=O)NCCc2nc(O)cc(O)n2)CC1	-16.3
O=C(c1ccncc1)N1CCOC2(COCCN(c3cncnc3)C2)C1 (stereo unspecified)	37.8
Cc1cc(C)n(CC2CCCN2C(=O)c2cccn3ccnc23)n1 (stereo unspecified)	15.32
CN(C)C(=O)NCc1nnn2c1CN(CC1CCOCC1)CCC2	-51
COCCNC(=O)CN(C)C(C)c1nc(C)no1 (stereo unspecified)	58.5
CCN1C(=O)CC(c2ccccc2)C12CCN(CC1CCOCC1)CC2 (stereo unspecified)	43.2
c1csc(CN2CC(c3nc(-c4cnccn4)no3)C2)c1	-12.6
N#CC(NC(=O)CNC(=O)c1ccccc1)c1ccsc1 (stereo unspecified)	18.5
c1ccc2sc(N3CCCC4(CCOC4)C3)nc2c1 (stereo unspecified)	-50.5
CS(=O)(=O)N1CCOCC2(CN(Cc3ccco3)CCO2)C1 (stereo unspecified)	3.47
CC(NCc1cccc(COC2CCCC2)c1)c1cnn(C)c1 (stereo unspecified)	-0.448
COc1cc(C)ccc1OCc1nc(C(=O)N2CCC(C)CC2)co1	5.33
Cc1cccc(-n2cnc(Cl)c2CO)c1	28

SMILES	INHIBITION [%]
CC(=O)N1CCN([C@@H]2CCC[C@@H](NC(=O)c3cccnc3)[C@H]2O)CC1	8.53
COc1ccc(CN2C[C@@H]3OCCN(CCN4CCCC4)[C@@H]3C2)cc1	82.3
CN(C)c1ccc(-c2cc(=O)n3c(n2)CCCCC3)cc1	35.1
CCc1cnc(N)nc1NCCn1cc(Cl)cn1	30.4
Fc1ccc(NCc2nnsc2Cl)c(OC(F)F)c1	47.4
CN(C)CCNC(=O)c1nc2c(o1)CN(C(=O)c1cccnc1)C2	-75.3
CN(C)C(=O)N1CCC2(CC1)CN(Cc1ccccn1)C(=O)CO2	30.4
CC(C)CSCCN1CCN(S(C)(=O)=O)CC1	45.3
CS(=O)(=O)NCC1CCCCN1C(=O)c1ccc(Br)s1 (stereo unspecified)	-50.5
CC(C)CCN1CCN(C(=O)c2ccc(=O)[nH]n2)CC1	47
COCC(=O)Nc1nnc2n(Cc3cccc(OC)c3)[nH]c(C)c1-2	-14.8
CSCC(CCO)NC(=O)Nc1cc(F)ccc1C (stereo unspecified)	50.4
NC(=O)COc1ccc(CN2CCC(O)(CN3CCCCC3)C2)cc1Cl (stereo unspecified)	50.5
Cc1cc(C(=O)N2CCCC(c3cc(=O)nc4n3CCC4)C2)on1 (stereo unspecified)	20.6
Cc1ccc(OCCN(C)C(=O)NC(C)c2nncn2C)cc1 (stereo unspecified)	21.5
Cc1ccnc(NC(=O)C(C)Cn2cncn2)c1 (stereo unspecified)	28.4
O=S(=O)(c1ccc(F)cc1)N1CCCC1c1cc[nH]n1 (stereo unspecified)	33.7
CC1c2ncc(CN3CCN(C)CC3)n2CCN1Cc1ccccn1 (stereo unspecified)	53
CC(C)CCC(=O)NC(C#N)CC(C)C (stereo unspecified)	9.91
COC(=O)c1cc(C(=O)N2CCC(OC)CC2)n(-c2ccccc2)n1	-12.33
COc1ccc(F)c(CN2CCCC(O)(CNCc3ccon3)C2=O)c1 (stereo unspecified)	52
Cc1nn(C)c2c(NCc3ccccn3)nc(C(C)C)nc12	33.7

SMILES	INHIBITION [%]
O=C(CNc1cc(-n2cnnn2)ccc1F)Nc1cc(F)ccc1F	46.6
CNC(=O)c1ccc(CN(C(=O)c2scnc2C)C2CC2)cc1	6.92
Cc1cc(C2CCCN2Cc2cc(=O)n(C)c(=O)n2C)no1 (stereo unspecified)	-10.3
COc1ccc(N2CCCC3(C2)CN(c2nncs2)CCO3)cc1 (stereo unspecified)	65.6
Cc1cc(CN(C)S(=O)(=O)N2CCCC2c2ccc(C)o2)no1 (stereo unspecified)	31.9
Cc1ccccc1CNCc1cc(Cl)ccc1O	15
CC(CS(C)(=O)=O)N(C(=O)c1ccc(Cl)s1)C1CC1 (stereo unspecified)	52.1
CCc1noc(C(C)N(C)CC(=O)Nc2ccc(Cl)c(C(F)(F)F)c2)n1 (stereo unspecified)	90.2
CCCn1ccnc1CN1CCN(C2CCOCC2)CC(C(N)=O)C1 (stereo unspecified)	20.8
Cc1cn2c(n1)CCC(NC(=O)c1ccc(S(C)(=O)=O)o1)C2 (stereo unspecified)	42.3
Cc1ccc(-c2cn(C3CCN(C(=O)[C@H]4CCCO4)CC3)nn2)cc1	23.3
O=C(c1ccco1)N1CCCC2(CCN(CCN3CCCC3)C2=O)C1 (stereo unspecified)	58.5
CCn1cnnc1CNC(=O)c1cc(Cl)c(I)cc1OC	-7.31
CN1CCC/C1=N\S(=O)(=O)c1ccc(NC(=O)CCc2cccs2)cc1	27.4
OCCN(Cc1ccccc1)Cc1nc(-c2ccc3c(c2)OCO3)no1	35.1
COc1ccc([C@@H]2CN(C(=O)c3cscn3)C[C@H]2C(=O)O)cc1	-9.32
O=C(COCc1ccccc1)N1CCCC1c1noc(C2CC2)n1 (stereo unspecified)	7.27
COc1c(CNCCNC(=O)c2ccc(C)cc2)c(C(C)C)nn1C	-79.3
